Reference: PubChem BioAssay
Records with an inconclusive call do not appear. The source made the active and inactive calls. Unless noted, no cut-off is given here; in the data, nearly all actives have AC50 up to about 26 µM.

Assays:
[1] = growth inhibition of DIPG glioma cells, dose response, cell-based, SU-DIPG-XVII, MIPE5.0, CellTiter-Glo, qHTS (AID 1347060); conditions: SU-DIPG-XVII viability, CellTiter-Glo ATP luminescence;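 for AC50: cells exposed to compound for 48 hours before viability readout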
[2] = growth inhibition of DIPG glioma cells, dose response, cell-based, JHH-DIPG-1, MIPE4.0, CellTiter-Glo, qHTS (AID 1347062; cut-off not given, nearly all actives have AC50 up to about 27 µM;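 for AC50: cells exposed to compound for two days before readout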); conditions: JHH-DIPG-1 viability, CellTiter-Glo ATP luminescence
[3] = growth inhibition of DIPG glioma cells, dose response, cell-based, SU-DIPG-IV, MIPE4.0, CellTiter-Glo, qHTS (AID 1347063; cut-off not given, nearly all actives have AC50 up to about 30 µM;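 note: compound exposure lasted 48 hours before the viability readout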); conditions: SU-DIPG-IV viability, CellTiter-Glo ATP luminescence
[4] = viability loss in pontine glioma line – cell-based, SU-DIPG-XXV, MIPE5.0, CellTiter-Glo, qHTS, dose response (AID 1347065); conditions: CellTiter-Glo ATP luminescence;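 note: cells exposed to compound for 48 hours before ATP readout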
[5] = SU-DIPG-VI glioma cell viability, MIPE4.0 library, CellTiter-Glo luminescence, qHTS (AID 1347066; cut-off not given, nearly all actives have AC50 up to about 30 µM;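 note: cells exposed to compound for 48 hours before readout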); conditions: CellTiter-Glo ATP luminescence
[6] = JHH-DIPG-1 glioma cell viability, MIPE5.0 library, CellTiter-Glo luminescence, qHTS (AID 1347067); conditions: JHH-DIPG-1 glioma viability, CellTiter-Glo ATP luminescence;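 note: cells exposed to compound for 48 hours before readout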
[7] = sensitizers of A549 cells to miR-34 induction, primary screen, imaging, A549 dox-inducible miR-34, nuclei and caspase counts (AID 1347080;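 active = compounds whose cell count with miR-34 switched on is under 0.7 times the count with it off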); conditions: A549 miR-34 inducible, Hoechst nuclei count, 48 h
[8] = survival rescue of mitochondrial mutant cells in low glucose, primary screen, MELAS cybrids, Rieske KO mouse fibroblasts, CellTiter-Glo (AID 1508586;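 active = mean z-score across replicates of 1.96 or higher in either the MELAS or the Rieske mutant cell line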;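 note: z relative to plate mean and SD of compound and empty wells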)
[9] = ovarian cancer cell viability with rucaparib, profiling panel, oncology-focused library, rucaparib conditional (AID 1508598;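 active = normalized viability below 100% at a tested concentration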); conditions: patient-derived ovarian cancer cells, CellTiter-Glo viability, 144 h, stronger effect = lower value
[10] = SU-DIPG-XXV glioma cell viability, MIPE5.0 library, qHTS (AID 1347068; cut-off not given, nearly all actives have IC50 up to about 30 µM;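 for IC50: cells exposed to compound for 48 hours before viability readout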)
[11] = growth inhibition of DIPG glioma cells, dose response, cell-based, SU-DIPG-XIII, MIPE5.0, CellTiter-Glo, qHTS (AID 1347064; cut-off not given, nearly all actives have AC50 up to about 23 µM;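 note: cells exposed to compound for 48 hours before the viability read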); conditions: SU-DIPG-XIII viability, CellTiter-Glo ATP luminescence
[12] = modifiers of HSF1 nuclear foci, imaging, Selleck Cancer Library (AID 1347162; in the data active = plate-normalised HSF1 focus index below about 0.46); conditions: human cells, at 10 µM; SSMD: measured here: HSF1 foci SSMD mean; cell count: measured here: cell number; plate-normalised HSF1 focus index: stronger effect = lower value
[13] = stronger effect = lower value, cell number ratio, induced over uninduced
[14] = measured here: relative caspase fold change +Dox/-Dox
[15] = measured here: total cells with miR-34 induction, stronger effect = lower value
[16] = measured here: total cells without miR-34 induction
[17] = MELAS cybrid survival, CellTiter-Glo 48 h, stronger effect = higher value
[18] = Rieske KO mouse fibroblast survival, CellTiter-Glo 72 h

C#Cc1cccc(Nc2ncnc3cc(OCCOC)c(OCCO)cc23)c1
0.554: fold change [7, 14]
2660: cell count [7, 15]
-0.287: z-score [8, 18]
active: AC50 [1] 11.8 µM | AC50 [2] 6.62 µM | AC50 [3] 2.96 µM | AC50 [4] 7.42 µM | AC50 [6] 2.63 µM | viability ([9]; at 0.0781 µM, OCI-P5x cells, with rucaparib 20 µM, 100% = cells with rucaparib alone) 96.3% | viability ([9]; at 0.313 µM, OCI-C5x cells, with rucaparib 10 µM, 100% = cells with rucaparib alone) 100% | viability ([9]; at 0.313 µM, OCI-P5x cells, with rucaparib 20 µM, 100% = cells with rucaparib alone) 97.1% | viability ([9]; at 1.25 µM, OCI-C5x cells, with rucaparib 10 µM, 100% = cells with rucaparib alone) 78.3% | viability ([9]; at 1.25 µM, OCI-C5x cells, without rucaparib) 95.1% | viability ([9]; at 1.25 µM, OCI-P5x cells, with rucaparib 20 µM, 100% = cells with rucaparib alone) 85.9% | viability ([9]; at 1.25 µM, OCI-P5x cells, without rucaparib) 93.4% | viability ([9]; at 5 µM, OCI-C5x cells, with rucaparib 10 µM, 100% = cells with rucaparib alone) 54.8% | viability ([9]; at 5 µM, OCI-C5x cells, without rucaparib) 52.7% | viability ([9]; at 5 µM, OCI-P5x cells, with rucaparib 20 µM, 100% = cells with rucaparib alone) 68.7% | viability ([9]; at 5 µM, OCI-P5x cells, without rucaparib) 64.5%
3380: cell count [7, 16]
inactive: outcome [5] | fold change [7, 13] 0.787 | z-score [8, 17] -0.467 | viability ([9]; at 0.000305 µM, OCI-C5x cells, with rucaparib 10 µM, 100% = cells with rucaparib alone) 118% | viability ([9]; at 0.000305 µM, OCI-C5x cells, without rucaparib) 140% | viability ([9]; at 0.000305 µM, OCI-P5x cells, with rucaparib 20 µM, 100% = cells with rucaparib alone) 109% | viability ([9]; at 0.000305 µM, OCI-P5x cells, without rucaparib) 119% | viability ([9]; at 0.00122 µM, OCI-C5x cells, with rucaparib 10 µM, 100% = cells with rucaparib alone) 113% | viability ([9]; at 0.00122 µM, OCI-C5x cells, without rucaparib) 143% | viability ([9]; at 0.00122 µM, OCI-P5x cells, with rucaparib 20 µM, 100% = cells with rucaparib alone) 109% | viability ([9]; at 0.00122 µM, OCI-P5x cells, without rucaparib) 114% | viability ([9]; at 0.00488 µM, OCI-C5x cells, with rucaparib 10 µM, 100% = cells with rucaparib alone) 119% | viability ([9]; at 0.00488 µM, OCI-C5x cells, without rucaparib) 127% | viability ([9]; at 0.00488 µM, OCI-P5x cells, with rucaparib 20 µM, 100% = cells with rucaparib alone) 106% | viability ([9]; at 0.00488 µM, OCI-P5x cells, without rucaparib) 109% | viability ([9]; at 0.0195 µM, OCI-C5x cells, with rucaparib 10 µM, 100% = cells with rucaparib alone) 108% | viability ([9]; at 0.0195 µM, OCI-C5x cells, without rucaparib) 120% | viability ([9]; at 0.0195 µM, OCI-P5x cells, with rucaparib 20 µM, 100% = cells with rucaparib alone) 103% | viability ([9]; at 0.0195 µM, OCI-P5x cells, without rucaparib) 107% | viability ([9]; at 0.0781 µM, OCI-C5x cells, with rucaparib 10 µM, 100% = cells with rucaparib alone) 113% | viability ([9]; at 0.0781 µM, OCI-C5x cells, without rucaparib) 129% | viability ([9]; at 0.0781 µM, OCI-P5x cells, without rucaparib) 106% | viability ([9]; at 0.313 µM, OCI-C5x cells, without rucaparib) 102% | viability ([9]; at 0.313 µM, OCI-P5x cells, without rucaparib) 100%

CC(C)(C)c1cc(C(C)(C)C)c(NC(=O)c2c[nH]c3ccccc3c2=O)cc1O
1.04: fold change [7, 14]
5220: cell count [7, 15]
active: AC50 [1] 11.8 µM | AC50 [4] 10.5 µM | AC50 [6] 14.8 µM | IC50 [10] 16.6 µM
inactive: outcome [2] | outcome [3] | outcome [5] | fold change [7, 13] 0.893 | z-score [8, 17] -0.385
0.598: z-score [8, 18]
5840: cell count [7, 16]

CCN1CCC(n2cc(CNc3cc(Cl)c4ncc(C#N)c(Nc5ccc(F)c(Cl)c5)c4c3)nn2)CC1
active: AC50 [1] 18.6 µM | AC50 [2] 20.9 µM | AC50 [3] 18.7 µM | AC50 [4] 23.5 µM | AC50 [5] 16.6 µM

Cc1ccc(S(=O)(=O)OCC(=O)Nc2ccc(C(=O)O)c(O)c2)cc1
0.798: fold change [7, 14]
0.295: z-score [8, 18]
inactive: outcome [1] | outcome [2] | outcome [3] | outcome [4] | outcome [5] | outcome [6] | outcome [10] | fold change [7, 13] 0.894 | z-score [8, 17] -0.344
7480: cell count [7, 16]
6690: cell count [7, 15]

CC(C)c1cnn2c(NCc3ccccc3)cc(NCCCCCCN)nc12
7920: cell count [7, 15]
-0.75: z-score [8, 18]
active: AC50 [1] 18.6 µM | AC50 [2] 20.9 µM | AC50 [3] 18.7 µM | AC50 [4] 18.6 µM | AC50 [5] 23.5 µM | AC50 [6] 26.3 µM | IC50 [10] 23.5 µM
0.679: fold change [7, 14]
inactive: fold change [7, 13] 0.98 | z-score [8, 17] -0.424
8080: cell count [7, 16]

CN(C)CCCN=c1c2ccccc2n(C)c2[nH]c(=O)n(C)c(=O)c12
6580: cell count [12]
inactive: plate-normalised HSF1 focus index [12] 0.997
active: AC50 [1] 29.5 µM | AC50 [2] 8.33 µM | AC50 [3] 14.8 µM | AC50 [11] 26.3 µM
-0.045: SSMD [12]

O=C1NC(=O)C(c2cnc3ccccn23)=C1c1cn2c3c(cccc13)CN(C(=O)N1CCOCC1)CC2
active: AC50 [1] 1.05 µM | AC50 [3] 0.00833 µM | AC50 [4] 11.8 µM | AC50 [6] 18.6 µM | IC50 [10] 18.6 µM
inactive: outcome [2]

CS[C@H]1SC[C@@H]2C(=O)N(C)[C@H](C(C)C)C(=O)OC[C@H](NC(=O)c3cnc4ccccc4n3)C(=O)N[C@H](C)C(=O)N(C)[C@H]1C(=O)N(C)[C@H](C(C)C)C(=O)OC[C@H](NC(=O)c1cnc3ccccc3n1)C(=O)N[C@H](C)C(=O)N2C
active: AC50 [1] 0.00331 µM | AC50 [2] 0.00118 µM | AC50 [3] 0.00263 µM | AC50 [4] 0.00296 µM | AC50 [6] 0.00186 µM | IC50 [10] 0.0132 µM

CCc1ccc(C(=O)Nc2cc(CN3CCN(C)CC3)cc(C(F)(F)F)c2)cc1C#Cc1cnc2ccnn2c1
active: AC50 [1] 14.8 µM | AC50 [2] 10.5 µM | AC50 [3] 7.43 µM | AC50 [4] 11.8 µM | AC50 [5] 16.6 µM | AC50 [6] 13.2 µM | IC50 [10] 14.8 µM

NCC(=O)Nc1ccc(-n2nc(C(F)(F)F)cc2-c2ccc3c(ccc4ccccc43)c2)cc1
2160: cell count [7, 15]
inactive: fold change [7, 13] 1.2 | z-score [8, 17] -0.432
1800: cell count [7, 16]
active: AC50 [1] 23.5 µM | AC50 [2] 23.5 µM | AC50 [3] 20.9 µM | AC50 [5] 20.9 µM | AC50 [6] 20.9 µM
0.441: fold change [7, 14]
-0.00325: z-score [8, 18]

CCN(CC)CCCCNc1nc2cc(Cl)c(Cl)cc2nc1-c1ccc(-c2cccs2)s1
active: AC50 [1] 6.61 µM | AC50 [2] 7.43 µM | AC50 [3] 7.43 µM | AC50 [4] 5.25 µM | AC50 [5] 14.8 µM | AC50 [6] 9.34 µM

COc1ccc(F)c(F)c1C(=O)c1cnc(NC2CCN(S(C)(=O)=O)CC2)nc1N
-3.07: z-score [8, 18]
1740: cell count [7, 15]
inactive: outcome [5] | fold change [7, 13] 0.981
1770: cell count [7, 16]
0.805: fold change [7, 14]
active: AC50 [1] 1.86 µM | AC50 [2] 2.64 µM | AC50 [3] 1.18 µM | AC50 [4] 2.09 µM | AC50 [6] 3.72 µM | IC50 [10] 1.86 µM | z-score [8, 17] 2.86
